B1: unnamed (peptide)
chain: DAPASKPSVPPRNYF

Biological target: AgAbp1
Experiment: SPOT peptide array binding signal intensity (averaged, normalized) (arbitrary units (background-subtracted, floor 0; scale differs between SH3 domains)); higher = stronger binding of the SH3 domain to the peptide
How it was run: (§1)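 Spot intensities were captured after detection with anti-GST antibody, an HRP-linked anti-mouse secondary and luminol, and quantified with Genespotter. The probes were GST-fused SH3 domains from four yeast species, produced in E. coli BL21(DE3), purified on glutathione Sepharose and incubated at 10 μg/ml overnight at 4°C on cellulose-bound synthetic 15-mer peptides with cysteines replaced by serines. Binding signal is the normalized, background-subtracted spot intensity averaged over replicates, and its arbitrary units differ between domains.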

Binder | SPOT peptide array binding signal intensity
B1 | 2.5

Biological target: AgBbc1
Experiment: as above
How it was run: as §1

Binder | SPOT peptide array binding signal intensity
B1 | 239

Biological target: AgBem1-D1
Experiment: as above
How it was run: as §1

Binder | SPOT peptide array binding signal intensity
B1 | 2

Biological target: AgBzz1-D1
Experiment: as above
How it was run: as §1

Binder | SPOT peptide array binding signal intensity
B1 | 26.5

Biological target: AgBzz1-D2
Experiment: as above
How it was run: as §1

Binder | SPOT peptide array binding signal intensity
B1 | ≤ 0

Biological target: AgCyk3
Experiment: as above
How it was run: as §1

Binder | SPOT peptide array binding signal intensity
B1 | 2.5

Biological target: AgFus1
Experiment: as above
How it was run: as §1

Binder | SPOT peptide array binding signal intensity
B1 | ≤ 0

Biological target: AgHof1
Experiment: as above
How it was run: as §1

Binder | SPOT peptide array binding signal intensity
B1 | ≤ 0

Biological target: AgHse1
Experiment: as above
How it was run: as §1

Binder | SPOT peptide array binding signal intensity
B1 | ≤ 0

Biological target: AgLsb1
Experiment: as above
How it was run: as §1

Binder | SPOT peptide array binding signal intensity
B1 | 1080

Biological target: AgLsb4
Experiment: as above
How it was run: as §1

Binder | SPOT peptide array binding signal intensity
B1 | 69.5

Biological target: AgMyo5
Experiment: as above
How it was run: as §1

Binder | SPOT peptide array binding signal intensity
B1 | ≤ 0

Biological target: AgNbp2
Experiment: as above
How it was run: as §1

Binder | SPOT peptide array binding signal intensity
B1 | 45

Biological target: AgRvs167
Experiment: as above
How it was run: as §1

Binder | SPOT peptide array binding signal intensity
B1 | 13.2

Biological target: AgSho1
Experiment: as above
How it was run: as §1

Binder | SPOT peptide array binding signal intensity
B1 | 1

Biological target: AgSla1-D1-D2
Experiment: as above
How it was run: as §1

Binder | SPOT peptide array binding signal intensity
B1 | ≤ 0

Biological target: AgSla1-D3
Experiment: as above
How it was run: as §1

Binder | SPOT peptide array binding signal intensity
B1 | ≤ 0

Biological target: CaAbp1-D1
Experiment: as above
How it was run: as §1

Binder | SPOT peptide array binding signal intensity
B1 | 17.5

Biological target: CaAbp1-D2
Experiment: as above
How it was run: as §1

Binder | SPOT peptide array binding signal intensity
B1 | 3

Biological target: CaBbc1
Experiment: as above
How it was run: as §1

Binder | SPOT peptide array binding signal intensity
B1 | 962

Biological target: CaBem1-D1
Experiment: as above
How it was run: as §1

Binder | SPOT peptide array binding signal intensity
B1 | ≤ 0

Biological target: CaBzz1-D1
Experiment: as above
How it was run: as §1

Binder | SPOT peptide array binding signal intensity
B1 | 190

Biological target: CaBzz1-D2
Experiment: as above
How it was run: as §1

Binder | SPOT peptide array binding signal intensity
B1 | 5.75

Biological target: CaCyk3
Experiment: as above
How it was run: as §1

Binder | SPOT peptide array binding signal intensity
B1 | 34.5

Biological target: CaFus1
Experiment: as above
How it was run: as §1

Binder | SPOT peptide array binding signal intensity
B1 | ≤ 0

Biological target: CaHof1
Experiment: as above
How it was run: as §1

Binder | SPOT peptide array binding signal intensity
B1 | ≤ 0

Biological target: CaHse1
Experiment: as above
How it was run: as §1

Binder | SPOT peptide array binding signal intensity
B1 | ≤ 0

Biological target: CaLsb1
Experiment: as above
How it was run: as §1

Binder | SPOT peptide array binding signal intensity
B1 | 35

Biological target: CaLsb4
Experiment: as above
How it was run: as §1

Binder | SPOT peptide array binding signal intensity
B1 | 427

Biological target: CaMyo5
Experiment: as above
How it was run: as §1

Binder | SPOT peptide array binding signal intensity
B1 | ≤ 0

Biological target: CaNbp2
Experiment: as above
How it was run: as §1

Binder | SPOT peptide array binding signal intensity
B1 | ≤ 0

Biological target: CaRvs167
Experiment: as above
How it was run: as §1

Binder | SPOT peptide array binding signal intensity
B1 | 199

Biological target: CaRvs167-3
Experiment: as above
How it was run: as §1

Binder | SPOT peptide array binding signal intensity
B1 | ≤ 0

Biological target: CaSho1
Experiment: as above
How it was run: as §1

Binder | SPOT peptide array binding signal intensity
B1 | ≤ 0

Biological target: CaSla1-D1-D2
Experiment: as above
How it was run: as §1

Binder | SPOT peptide array binding signal intensity
B1 | 38

Biological target: CaSla1-D3
Experiment: as above
How it was run: as §1

Binder | SPOT peptide array binding signal intensity
B1 | ≤ 0

Biological target: ScAbp1
Experiment: as above
How it was run: as §1

Binder | SPOT peptide array binding signal intensity
B1 | ≤ 0

Biological target: ScBbc1
Experiment: as above
How it was run: as §1

Binder | SPOT peptide array binding signal intensity
B1 | 5.5

Biological target: ScBem1-D1
Experiment: as above
How it was run: as §1

Binder | SPOT peptide array binding signal intensity
B1 | 2

Biological target: ScBzz1-D1
Experiment: as above
How it was run: as §1

Binder | SPOT peptide array binding signal intensity
B1 | 20

Biological target: ScBzz1-D2
Experiment: as above
How it was run: as §1

Binder | SPOT peptide array binding signal intensity
B1 | 10

Biological target: ScCyk3
Experiment: as above
How it was run: as §1

Binder | SPOT peptide array binding signal intensity
B1 | ≤ 0

Biological target: ScFus1
Experiment: as above
How it was run: as §1

Binder | SPOT peptide array binding signal intensity
B1 | ≤ 0

Biological target: ScHof1
Experiment: as above
How it was run: as §1

Binder | SPOT peptide array binding signal intensity
B1 | ≤ 0

Biological target: ScHse1
Experiment: as above
How it was run: as §1

Binder | SPOT peptide array binding signal intensity
B1 | ≤ 0

Biological target: ScLsb1
Experiment: as above
How it was run: as §1

Binder | SPOT peptide array binding signal intensity
B1 | 681

Biological target: ScLsb2
Experiment: as above
How it was run: as §1

Binder | SPOT peptide array binding signal intensity
B1 | 2160

Biological target: ScLsb3
Experiment: as above
How it was run: as §1

Binder | SPOT peptide array binding signal intensity
B1 | 1550

Biological target: ScLsb4
Experiment: as above
How it was run: as §1

Binder | SPOT peptide array binding signal intensity
B1 | 293

Biological target: ScMyo3
Experiment: as above
How it was run: as §1

Binder | SPOT peptide array binding signal intensity
B1 | ≤ 0

Biological target: ScMyo5
Experiment: as above
How it was run: as §1

Binder | SPOT peptide array binding signal intensity
B1 | ≤ 0

Biological target: ScNbp2
Experiment: as above
How it was run: as §1

Binder | SPOT peptide array binding signal intensity
B1 | 526

Biological target: ScPex13
Experiment: as above
How it was run: as §1

Binder | SPOT peptide array binding signal intensity
B1 | 1310

Biological target: ScRvs167
Experiment: as above
How it was run: as §1

Binder | SPOT peptide array binding signal intensity
B1 | 1530

Biological target: ScSho1
Experiment: as above
How it was run: as §1

Binder | SPOT peptide array binding signal intensity
B1 | ≤ 0

Biological target: ScSla1-D1-D2
Experiment: as above
How it was run: as §1

Binder | SPOT peptide array binding signal intensity
B1 | 329

Biological target: ScSla1-D3
Experiment: as above
How it was run: as §1

Binder | SPOT peptide array binding signal intensity
B1 | 145

Biological target: SpAbp1-D1
Experiment: as above
How it was run: as §1

Binder | SPOT peptide array binding signal intensity
B1 | 3

Biological target: SpBbc1
Experiment: as above
How it was run: as §1

Binder | SPOT peptide array binding signal intensity
B1 | 182

Biological target: SpBzz1-D1
Experiment: as above
How it was run: as §1

Binder | SPOT peptide array binding signal intensity
B1 | 95

Biological target: SpBzz1-D2
Experiment: as above
How it was run: as §1

Binder | SPOT peptide array binding signal intensity
B1 | 0.5

Biological target: SpCyk3
Experiment: as above
How it was run: as §1

Binder | SPOT peptide array binding signal intensity
B1 | ≤ 0

Biological target: SpHof1
Experiment: as above
How it was run: as §1

Binder | SPOT peptide array binding signal intensity
B1 | 1

Biological target: SpHof1-2
Experiment: as above
How it was run: as §1

Binder | SPOT peptide array binding signal intensity
B1 | 2

Biological target: SpHof1-3
Experiment: as above
How it was run: as §1

Binder | SPOT peptide array binding signal intensity
B1 | 11

Biological target: SpHse1
Experiment: as above
How it was run: as §1

Binder | SPOT peptide array binding signal intensity
B1 | ≤ 0

Biological target: SpLsb1
Experiment: as above
How it was run: as §1

Binder | SPOT peptide array binding signal intensity
B1 | 756

Biological target: SpLsb4
Experiment: as above
How it was run: as §1

Binder | SPOT peptide array binding signal intensity
B1 | 3340

Biological target: SpMyo1
Experiment: as above
How it was run: as §1

Binder | SPOT peptide array binding signal intensity
B1 | 2

Biological target: SpNbp2
Experiment: as above
How it was run: as §1

Binder | SPOT peptide array binding signal intensity
B1 | 3

Biological target: SpPex13
Experiment: as above
How it was run: as §1

Binder | SPOT peptide array binding signal intensity
B1 | ≤ 0

Biological target: SpRvs167
Experiment: as above
How it was run: as §1

Binder | SPOT peptide array binding signal intensity
B1 | 802

Biological target: SpSla1-D1-D2
Experiment: as above
How it was run: as §1

Binder | SPOT peptide array binding signal intensity
B1 | ≤ 0

Biological target: SpSla1-D3
Experiment: as above
How it was run: as §1

Binder | SPOT peptide array binding signal intensity
B1 | ≤ 0

Reference: the supplement of paper PMC4466140
